In PubChem BioAssay AID893 (National Center for Advancing Translational Sciences (NCATS), 2007) one finds Potency and activity change, negative = inhibition data, which are given here for 51 compounds.

The structures appear in SMILES notation. Values joined by “and” are separate entries in the source; they are usually repeats but may differ in a detail not shown here. Equal values may be shown once. Screen size: about 75,000 compounds; about 5,700 (7.6%) were called active. Entries that show only a call come without a potency. Roughly 7% stayed inconclusive and do not appear here. Only a selection was taken, and actives are over-represented in it overall. Unmarked numbers belong to inactive results. The call rests on the fitted dose curve; in most records, active means well fitted inhibition curve with a large enough effect; inconclusive means small, poorly fitted or top-dose-only effect; inactive means no such curve, though single readings can be large or run the other way.
Potency means the concentration at half of the fitted maximal effect.

The target in this assay is 3-hydroxyacyl-CoA dehydrogenase type-2 (Homo sapiens) (UniProt Q99714). The experiment in a line: qHTS Assay for Inhibitors of HSD17B4, hydroxysteroid (17-beta) dehydrogenase 4. Further: nearly all actives have a fitted effect of over 70% in size. Particulars: recombinant HSD17B10, NADH fluorescence kinetic; series mostly up to 57.1 µM. A digest of the protocol: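 Enzyme plus compound, 15 min room temperature; substrate mix added (NAD+ 1 mM, beta-hydroxybutyryl-CoA 90 uM final); plates read kinetically for NADH fluorescence. HADH2 was His-tagged, E. coli-derived, 20 nM.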
As for `C=CCSc1nnc(Cn2c(=O)sc3ccccc32)n1C`, the Potency entry is “inactive”. Still for that read-out and setting: under `COCCn1c(=O)c(-c2cccs2)nc2cnc(N3CCN(C)CC3)nc21` stands 20 µM (active); under `O=c1c(O)c(-c2ccc(O)cc2)oc2ccccc12`, 25.1 µM (active); under `CC(C)(C)[Si](OCC[C@@H]1C[C@@]1(C)[C@@H](NP(=O)(c1ccccc1)c1ccccc1)c1ccccc1)(c1ccccc1)c1ccccc1`, “inactive”. The same measure, in the same setting: under `Cc1nnc(SCC(=O)Nn2cnnc2)s1` stands “inactive”; under `COc1cccc(-n2c(Cc3cc(=O)[nH]c(=O)[nH]3)nnc2SCC(=O)Nc2ccccc2)c1`, “inactive”; under `O=C(Nc1ccc(Cl)cc1)c1ccsn1`, “inactive”. On the same count and under the same terms, under `Nc1ccc(-c2nnc(-c3ccc(-c4ccccc4)cc3)o2)cc1` stands 5.01 µM (active). Consider `Cc1cc(C(=O)OCC(=O)c2c(N)n(C)c(=O)n(C)c2=O)c(C)o1`, for which the Potency result was “inactive”.

For the compound `Cc1c(C)c2cc3c4c(oc3c(C)c2oc1=O)CCCC4`, the Potency entry is “inactive”. Regarding `Cc1ccc(S(=O)(=O)NC(=O)NN2C[C@H]3CCC[C@@H]3C2)cc1`, the Potency entry is “inactive”.

Take `COc1ccc(C(=O)NCc2cn3ccccc3n2)cc1`: the Potency was 31.6 µM (active). Still for that read-out and setting: the result for `Cc1cnc(CNc2nc(-c3cccnc3)nc3ccccc23)cn1` reads “inactive”; that for `Cc1ccc2c(C(=O)CN3CCCC3)c(C)[nH]c2c1`, “inactive”.

As to `Cc1ccc(S(=O)(=O)N2C3C=CC(C3)C2C(=O)O)cc1` (stereo unspecified), the Potency result was “inactive”. Still for that read-out and setting: the result for `COc1ccc(OCCCC(=O)Nc2nnc(C3CCCO3)s2)cc1` (stereo unspecified) reads “inactive”. With `COc1ccc(F)cc1S(=O)(=O)Nc1ccc2c(c1)OCO2`, the Potency entry is “inactive”. Turning to `COC(=O)C1=C(C)N(Cc2ccccc2)C2=C3C(=O)N(c4ccccc4)C(=O)C3[C@@](O)(C(=O)OC)C(=O)N2C1c1ccccc1` (stereo partly specified), the activity change, negative = inhibition is 6.04% [at 11.4 µM] and 0.0692% [at 11.4 µM].

For `COC(=O)CCNc1ccc2c(c1)OCCO2`, the Potency result was “inactive”. Still for that read-out and setting: the result for `CCCOC(=O)Cc1c(O)c2ccccc2[nH]c1=O` reads 31.6 µM (active). On the same count and under the same terms, under `Cn1cc(-c2nc3cnc(N4CCNCC4)nc3n(CCc3ccccc3)c2=O)c2ccccc21` stands “inactive”; under `Cn1c(CN2CCOCC2)nc2cc(NC(=O)c3ccc(Cl)cc3)ccc21`, “inactive”.

For the compound `O=C(c1cccc(C(=O)N2CCc3ccccc32)n1)N1CCc2ccccc21`, the Potency entry was “inactive”. Still for that read-out and setting: under `CCNC(=S)NCC` stands “inactive”. Still for that read-out and setting: under `COc1cc2[nH]c(=S)n(Cc3ccc(C)o3)c(=O)c2cc1OC` stands “inactive”; under `CC(=O)c1c(C)n(-c2ccc(N(C)C)cc2)c2ccc(OCC(N)=O)cc12`, “inactive”.

Consider `CC(=NCC1CCCO1)c1c(O)[nH]c(=O)[nH]c1=O` (stereo unspecified), for which the Potency result was “inactive”. Same read-out and setting: the result for `COc1ccc(-c2nnco2)cc1OC` reads “inactive”; that for `COc1ncc2nc(-c3ccc(Cl)cc3)c(=O)n(-c3ccccc3)c2n1`, 25.1 µM (active). In the case of `Cn1c(=O)c2c(nc(NCCc3ccccc3)n2Cc2ccccc2)n(C)c1=O`, the Potency was 31.6 µM (active). Regarding `COc1cccc(-c2nc(Nc3ccncc3)c3ccccc3n2)c1`, the Potency entry was “inactive”. Same read-out and setting: under `COc1ccc2nc(NC(=O)c3ccc(Br)s3)sc2c1` stands 31.6 µM (active).

For `COc1ccc2[nH]c3cc4c(=O)c5cc(OC)ccc5[nH]c4cc3c(=O)c2c1`, the activity change, negative = inhibition is 3.71% [at 11.4 µM].

With `O=C(Cn1ccc(=O)[nH]c1=O)Nc1ccc(C(=O)O)c(O)c1`, the activity change, negative = inhibition is -0.357% [at 11.4 µM]. With `O=C(O)c1ccc(NC(=O)C2CCCCC2)cc1`, the Potency entry is “inactive”.

In the case of `COCC(=O)N1CCC2(CCCN(c3ccccc3)C2)CC1`, the Potency result is “inactive”. On the same count and under the same terms, the result for `C=CCc1cccc2cc(C(=O)N3CCN(C(=O)OCC)CC3)c(=O)oc12` reads 25.1 µM (active); that for `Cc1cccc(CNc2cc(-c3ccccc3Cl)ncn2)c1`, “inactive”; that for `O=C1C(c2ccccn2)=[N+]([O-])c2ccccc21`, “inactive”. Same read-out and setting: under `Cc1ccccc1NC(=O)Cc1nnc(SCC(=O)N2CCN(c3ccccc3)CC2)n1C` stands “inactive”. On the same count and under the same terms, the result for `Cc1nnc(SCC(N)=O)n1CC1CCCO1` (stereo unspecified) reads “inactive”; that for `COC(CCN(C)C)(c1ccccc1)c1ccccc1`, “inactive”. `COc1ccc(OC)c(C(=O)c2coc3ccc(O)c(CN4CCOCC4)c23)c1`: the Potency entry was “inactive”. Still for that read-out and setting: under `Cc1cc(NC(=O)COC(=O)c2ccc(F)c(S(=O)(=O)N3CCOCC3)c2)no1` stands “inactive”; under `CC(=O)Oc1cccc(N2C(=O)C3CC=C(Cl)CC3C2=O)c1` (stereo unspecified), “inactive”. On the same count and under the same terms, under `O=C(N1CCOCC1)N(Cc1ccccc1)c1ccccn1` stands “inactive”; under `CC(C)OC(=O)C(C#N)c1nc2ccccc2nc1N1CCN(Cc2ccccc2)CC1` (stereo unspecified), “inactive”; under `Cc1cccc(OCc2nnc(SCc3nc4cc(C(F)(F)F)ccc4c(=O)[nH]3)o2)c1`, 31.6 µM (active). As for `CC(=O)Nc1ccc(N2CCOCC2)c(C(=O)Nc2cccc(C)c2)c1`, the Potency result is “inactive”. The same measure, in the same setting: the result for `O=C1c2ccccc2-c2ncnc3c(N4CCOCC4)cc(N4CCOCC4)c1c23` reads “inactive”; that for `Cc1ccc(C)c(NS(=O)(=O)c2cc(Br)cnc2N)c1`, “inactive”.
